From PubChem
HIF-2a inh: blocks HIF-2a reporter activity; 786-0 RCC cells HIF-2a reporter, luciferase luminescence, overnight; 360,000 compounds, 0.72% hits; inhibition, % at 18.8 µM;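 active means inhibition of the luminescence signal of 40% or more relative to plate controls, in a single-dose primary screen at 18.75 µM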
KKLEB tox: counter-screen for CF NF-kB inhibitors: cytotoxicity; activity change (cytotoxicity), % at 5 µM; KKLEB CF airway cells viability, ATPlite luminescence, overnight; stronger effect = lower value; cells stimulated with P. aeruginosa culture filtrate; AID 602141; 360,000 compounds, 0.36% hits;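 active means corrected activity change at or below -50% at 5 µM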
CF NFkB block: blocks PAF-induced NF-kB reporter in cystic fibrosis cells | inhibition, % at 5 µM | KKLEB NF-kB-GFP reporter, GFP fluorescence overnight | 360,000 compounds, 0.86% hits;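 active means at least 50% inhibition at 5 µM, scaled per plate between neutral and stimulator controls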;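 further: PAF is a Pseudomonas aeruginosa culture filtrate used as stimulus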
Peg3 prom inh-1: inhibitors of Peg3 promoter. HeLa PEG-Prom luciferase reporter, luminescence, overnight. inhibition, % at 20 µM. 360,000 compounds, 1.7% hits;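 active means inhibition of at least 50% at 20 µM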
TROY NFkB inh: inhibitors of TROY-dependent NF-kB signaling; Q293 LMP1-TROYcd NF-kB luciferase reporter, 4 h; inhibition, % at 10 µM; 360,000 compounds, 0.98% hits; AID 1347056;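 active means compounds whose plate-normalised and pattern-corrected inhibition of the luciferase reporter signal at the single screening dose is 50% or more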
TWEAK Fn14 block: inhibitors of TWEAK-Fn14 interaction signaling. TWEAK-stimulated Fn14 reporter cells, luciferase luminescence, 8 h. inhibition, % at 10 µM. 360,000 compounds, 2% hits. AID 1159606; in the data active means inhibition above about 50%
Peg3 prom inh-2: Peg3 promoter inhibition confirmation. shares compounds with Peg3 prom inh-1. HeLa PEG-Prom luciferase reporter, luminescence, overnight. inhibition, % at 20 µM. 1,300 compounds, 84% hits;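 active means at 20 µM dose, 40% or more inhibition averaged across four replicates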
Mdm2 MdmX conf: Mdm2/MdmX (human) interaction inhibition, confirmed. shares compounds with HIF-2a inh. 740 compounds, 99% hits. SaOS-2 split-luciferase Mdm2/MdmX complementation, luminescence. AID 504601. inhibition, % at 8 µM;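 active means mean inhibition of the luminescence signal across two replicates at or above 26 percent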
Target sequence (O15151 whole entry, looked up): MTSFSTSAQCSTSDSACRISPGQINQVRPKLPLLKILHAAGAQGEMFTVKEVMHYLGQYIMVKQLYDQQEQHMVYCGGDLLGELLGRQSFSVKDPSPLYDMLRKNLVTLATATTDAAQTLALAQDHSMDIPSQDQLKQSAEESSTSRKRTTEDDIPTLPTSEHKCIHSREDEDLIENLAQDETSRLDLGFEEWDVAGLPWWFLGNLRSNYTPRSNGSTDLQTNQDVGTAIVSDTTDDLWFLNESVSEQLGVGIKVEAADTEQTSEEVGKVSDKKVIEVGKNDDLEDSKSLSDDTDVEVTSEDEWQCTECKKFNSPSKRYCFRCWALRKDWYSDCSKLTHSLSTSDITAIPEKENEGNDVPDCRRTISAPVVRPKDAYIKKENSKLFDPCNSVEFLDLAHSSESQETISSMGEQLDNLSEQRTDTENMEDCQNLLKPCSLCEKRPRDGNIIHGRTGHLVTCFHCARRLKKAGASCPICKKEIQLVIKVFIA
Target sequence (Q00987 whole entry, looked up): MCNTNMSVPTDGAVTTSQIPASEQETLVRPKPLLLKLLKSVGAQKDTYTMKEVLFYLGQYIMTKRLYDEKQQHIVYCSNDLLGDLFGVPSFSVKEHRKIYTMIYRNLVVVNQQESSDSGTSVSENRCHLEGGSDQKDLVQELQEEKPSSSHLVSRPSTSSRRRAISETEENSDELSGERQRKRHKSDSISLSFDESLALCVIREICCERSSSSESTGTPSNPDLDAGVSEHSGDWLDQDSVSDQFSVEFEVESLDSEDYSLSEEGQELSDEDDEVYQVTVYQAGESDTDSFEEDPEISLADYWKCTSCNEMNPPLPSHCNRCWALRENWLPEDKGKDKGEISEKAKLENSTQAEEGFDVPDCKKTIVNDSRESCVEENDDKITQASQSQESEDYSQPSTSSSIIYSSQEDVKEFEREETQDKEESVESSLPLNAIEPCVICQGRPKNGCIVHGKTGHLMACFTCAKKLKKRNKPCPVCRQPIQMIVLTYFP
HIF-2a conf: confirmation of HIF-2a inhibitors; shares compounds with HIF-2a inh; 1,800 compounds, 56% hits; 786-0 RCC cells, HIF-2a luciferase reporter luminescence, overnight; AID 651580; inhibition, % at 18.8 µM;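 active means mean inhibition across four replicates of at least 40 percent at the single tested concentration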
HIF-1a counter: counter-screen for HIF-2a inhibitors: HIF-1a inhibition in MiaPaCa-2 cells; shares compounds with HIF-2a inh; 1,800 compounds, 72% hits; inhibition, % at 18.8 µM; MiaPaCa-2 HIF-1a luciferase reporter, desferoxamine, overnight;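 active means mean inhibition of the reporter signal across four replicates at the single tested dose of 50% or more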
Each line names hits and unclear results; the compound was inactive in the other large screens (follow-up assays come after a bar, where shown). Hits are enriched below; roughly 4% of the tested compounds scored in any of these assays.

CCCCCc1ccc(OCCCC[n+]2cccc(C)c2)c(CCCCC)c1	HIF-2a inh 95, CF NFkB block 58, Peg3 prom inh-1 97, TROY NFkB inh 59, TWEAK Fn14 block 70 | Peg3 prom inh-2 97 | Mdm2 MdmX conf 102 | HIF-2a conf inactive | HIF-1a counter 106
CN(C)CCCN(C(=O)c1ccc(S(=O)(=O)N2CCc3ccccc3C2)cc1)c1nc2ccc(F)cc2s1	HIF-2a inh 73, Peg3 prom inh-1 104 | Peg3 prom inh-2 92 | HIF-2a conf inactive | HIF-1a counter 103
Cc1ccc(S(=O)(=O)NC(CC(C)C)C(=O)NCC(c2ccco2)N2CCCCC2)cc1 (stereo not given)	HIF-2a inh 80, Peg3 prom inh-1 75, TROY NFkB inh 88, TWEAK Fn14 block 104 | Peg3 prom inh-2 85 | HIF-2a conf 88 | HIF-1a counter 93
CN(C)CCNc1ncnc2c1sc1nc(N3CCOCC3)c3c(c12)CC(C)(C)SC3	HIF-2a inh 54, Peg3 prom inh-1 81 | Peg3 prom inh-2 94 | HIF-2a conf inactive | HIF-1a counter 80
COc1ccc2sc(N(CCCN(C)C)C(=O)c3ccc(S(=O)(=O)N4CCc5ccccc5C4)cc3)nc2c1	HIF-2a inh 82, KKLEB tox -98, CF NFkB block 74, Peg3 prom inh-1 101 | Peg3 prom inh-2 98 | Mdm2 MdmX conf 95 | HIF-2a conf inactive | HIF-1a counter 106
S=C(Nc1ccccc1)Nc1ccc(OCc2ccc(Cl)cc2Cl)cc1	HIF-2a inh 93, Peg3 prom inh-1 79, TROY NFkB inh 81 | Peg3 prom inh-2 74 | HIF-2a conf 98 | HIF-1a counter 100
Cc1cccc(OCC(O)CN2CCNCC2)c1 (stereo not given)	none
Cc1ccc(-n2c(-c3ccc(Br)cc3)n[nH]c2=S)c(C)c1	none
CCCC(=O)Nc1ccc(C(=O)n2nnc3ccccc32)cc1	none
CCOc1ccc(NC(=O)CC2C(=O)N(c3ccc(OC)c(Cl)c3)C(=S)N2C2CC2)cc1 (stereo not given)	none
CCN(CC)S(=O)(=O)c1ccc(NC(=O)c2ccc(N3CCCC3=O)cc2)cc1	none
O=C(Nc1ccc(C(=O)O)cc1)/C(=C\C=C\c1ccccc1)NC(=O)c1ccccc1Br	none
Cc1cccc(C)c1NC(=O)c1nc(S(=O)(=O)Cc2ccccc2)ncc1Cl	HIF-2a inh 77, KKLEB tox -88, CF NFkB block 95, Peg3 prom inh-1 100, TROY NFkB inh 53, TWEAK Fn14 block 74 | Peg3 prom inh-2 97 | HIF-2a conf 69 | HIF-1a counter 91
Cc1ccc(C(C)(C)NC(=O)C2CCC(=O)N(CC3CCCCC3)C2)cc1 (stereo not given)	none
N#Cc1c(N)nc(SCc2ccncc2)c(C#N)c1-c1cccs1	HIF-2a inh 45, Peg3 prom inh-1 54 | Peg3 prom inh-2 70 | HIF-2a conf inactive | HIF-1a counter 61
CC1=C(C(=O)OCc2ccc3c(c2)OCO3)C(c2ccc(Cl)cc2)NC(=O)N1 (stereo not given)	CF NFkB block 93, Peg3 prom inh-1 53, TROY NFkB inh 70, TWEAK Fn14 block 94 | Peg3 prom inh-2 inactive | Mdm2 MdmX conf 95
O=[N+]([O-])c1cc(/C=N/NC(=S)Nc2ccccc2Cl)ccc1Cl	HIF-2a inh 70, Peg3 prom inh-1 96 | Peg3 prom inh-2 inactive | HIF-2a conf inactive | HIF-1a counter 104
O=S(=O)(Nc1cccc2ncccc12)c1cccs1	HIF-2a inh 65, Peg3 prom inh-1 103, TROY NFkB inh 65, TWEAK Fn14 block 107 | Peg3 prom inh-2 97 | Mdm2 MdmX conf 103
COc1ccc2c(c1)CC/C(=C\Nc1ccc3c(c1)OCO3)C2=O	none
COC(=O)C1C(C(=O)OC)C1(c1ccccc1)c1ccccc1 (stereo not given)	none
